These sequences were tested against PAFAH1B2 (assay: pooled miR-30 sensor sort-seq; sequence = guide strand). Conditions: shRNA.
TTCTGCTGTATTTTCGTGGTTA gave a sensor-assay potency score (higher = more potent) of 0.637.
Sequence TGTGCTGAGACATCCATCGGTC has a sensor-assay potency score (higher = more potent) of -0.024.
With TACCCAGACAACAATGACCTTA the sensor-assay potency score (higher = more potent) was -0.359.
Work on TTACAGTCCAAAACAAATCTGT yielded a sensor-assay potency score (higher = more potent) of 0.236.
TAATATTCTCCAGTTCTCCATT was tested, and the sensor-assay potency score (higher = more potent) was -1.1.
ATGAATTTAAACAACAATCTTC was tested, and the sensor-assay potency score (higher = more potent) was -0.0238.
With TTAGTCTCCACAAAACATGTCT the sensor-assay potency score (higher = more potent) was -0.124.
In the case of TTTCGTGGTTATTTGTTCCTAC, the sensor-assay potency score (higher = more potent) is reported as 0.14.
Sequence TTGCTGCATTAACTGCACCATG has a sensor-assay potency score (higher = more potent) of -1.37.

These sequences were tested against PAG1 in the same assay as above. Conditions: shRNA.
Work on TACATAATAGAACATATCCTAA yielded a sensor-assay potency score (higher = more potent) of -0.651.
TAAACTGTAGCATTAGCTCAAG showed a sensor-assay potency score (higher = more potent) of -0.488.
Sequence TTTTTTGTTTCTGTCCACCGAG has a sensor-assay potency score (higher = more potent) of -0.11.
TTTTTGTTTCTGTCCACCGAGG was tested, and the sensor-assay potency score (higher = more potent) was -1.07.
For TTGTTTTTGATAACTACCTTTC, the sensor-assay potency score (higher = more potent) was -0.868.
TTCTTGTGTAGTTATCTGCCTA showed a sensor-assay potency score (higher = more potent) of -0.676.
Sequence TTAAACTGTAGCATTAGCTCAA has a sensor-assay potency score (higher = more potent) of 0.54.
With TTGCAAAATAATGACAACCAAC the sensor-assay potency score (higher = more potent) was -1.68.
In the case of TTACTGATGAGTACATAGCTGA, the sensor-assay potency score (higher = more potent) is reported as -0.0368.
Sequence TAAATTTCACATAACCTGCTAT has a sensor-assay potency score (higher = more potent) of 0.485.
TAATATTTGAAAACTCTTGGGG was tested, and the sensor-assay potency score (higher = more potent) was 0.247.
In the case of TTTTCTTTTCTATATAGCGTTT, the sensor-assay potency score (higher = more potent) is reported as -1.01.

Each sequence was assayed against PALB2 in the same assay as above. Conditions: shRNA.
For TTGTTCTAACATAATATTCTGC, the sensor-assay potency score (higher = more potent) was -0.275.
In the case of TACAGCATCACACCCACGCTGA, the sensor-assay potency score (higher = more potent) is reported as -0.615.
TTGAATAAATAATTTTTCGTGC was tested, and the sensor-assay potency score (higher = more potent) was -0.674.
For TATAGCTTTATTTACAAGGAGG, the sensor-assay potency score (higher = more potent) was -1.15.
Sequence TAACATAATATTCTGCAGGAAA has a sensor-assay potency score (higher = more potent) of -1.13.
TTTGCTACTGATTTCTTCCTGT showed a sensor-assay potency score (higher = more potent) of 0.661.
In the case of TTCTTGAACTTGGTTGTCCTGT, the sensor-assay potency score (higher = more potent) is reported as 0.276.
TTCCTGTGTATCTTCTACCAGG gave a sensor-assay potency score (higher = more potent) of -0.953.
Sequence TTAGGAATGTATCAACACCTTT has a sensor-assay potency score (higher = more potent) of -0.84.
Work on TAAATTTTTACTTGCATCCTTA yielded a sensor-assay potency score (higher = more potent) of 0.122.
For TACATGGCTCTTTACAACCGGC, the sensor-assay potency score (higher = more potent) was -0.961.
TTTGTATAGGTAATCCTCCTGG was tested, and the sensor-assay potency score (higher = more potent) was 0.029.

Each sequence was assayed against PALM2-AKAP2 in the same assay as above. Conditions: shRNA.
Work on TTGTTCTTTCTCATGCTCGTCA yielded a sensor-assay potency score (higher = more potent) of 0.379.
TTTTAGATTTGTGTGTCTCATA showed a sensor-assay potency score (higher = more potent) of -0.987.
In the case of TTTCTCATGCTCGTCATCCTCA, the sensor-assay potency score (higher = more potent) is reported as 0.127.
TTGAACAGGAGAAGACACCTGA was tested, and the sensor-assay potency score (higher = more potent) was 1.01.
TTGACAGATCTTGAGAACTGAT gave a sensor-assay potency score (higher = more potent) of -0.51.
With TTAGTCAGTGGCTTGTCTGAGT the sensor-assay potency score (higher = more potent) was 0.113.
With TTGATTTGCTTGTAACATGTTT the sensor-assay potency score (higher = more potent) was -0.674.

Source: the OligoGym collection
Also: reference of the scale not given here.
